We go through 23 compounds from PubChem BioAssay (NCATS).

Records with an inconclusive call do not appear. A number with no mark means an inactive call. Active and inactive are the calls of the source. The call rests on the fitted dose curve; in most records, active means well fitted curve in the direction sought with a large enough effect; inconclusive means small, poorly fitted or top-dose-only effect, or another doubt; inactive means no such curve, though single readings can be large; an effect the other way counts as inactive or inconclusive.

The target in experiment [1] is Rap guanine nucleotide exchange factor 3 (Homo sapiens) (UniProt O95398). Put plainly: Confirmatory qHTS for antagonist of cAMP-regulated guanine nucleotide exchange factor 3 (EPAC1) (AID 1645880). Further: nearly all actives have a fitted effect of over 55% in size. Further: potency means the concentration at half of the fitted maximal effect. The essentials:
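Released BODIPY-GDP fluoresces less than Rap1-bound BODIPY-GDP; the signal is followed at 480/540 nm at 5-min intervals over 30 min, after 5 min at room temperature. Reactions contain 100 nM EPAC1, 250 nM RAP1B-BODIPY-GDP and 50 uM GDP; results are normalized to ATA and DMSO.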
(In general: In qHTS, concentration-response curves come from the screen itself.)

For experiment [2] the target is unchanged. Put plainly: Confirmatory qHTS for agonist of cAMP-regulated guanine nucleotide exchange factor 3 (EPAC1) (AID 1645881). Further: nearly all actives have a fitted effect of over 75% in size. Further: potency means the concentration at half of the fitted maximal effect.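 On activation: EPAC1 catalysed release of BODIPY-GDP from Rap1B seen as fluorescence loss; 100% = effect of cAMP agonist control.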
The target in experiment [3] is Rap guanine nucleotide exchange factor 4 (Homo sapiens) (UniProt Q8WZA2). Kind of experiment: Confirmatory qHTS for agonist of cAMP-regulated guanine nucleotide exchange factor 4 (EPAC2) (AID 1645884).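 Further: nucleotide exchange releases bodipy-GDP from Rap1 and this lowers its fluorescence; nearly all actives have a fitted effect of over 65% in size.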 Further: potency means the concentration at half of the fitted maximal effect. On activation: on the % scale 0 is the no-effect control and ±100 the full control effect.
For experiment [4] the target is unchanged. Kind of experiment: Confirmatory qHTS for antagonist of cAMP-regulated guanine nucleotide exchange factor 4 (EPAC2) (AID 1645885). Further: nearly all actives have a fitted effect of over 25% in size. Further: potency means the concentration at half of the fitted maximal effect. On activity change, negative = inhibition: on the % scale 0 is the no-effect control and ±100 the full control effect.
For experiment [5], the target named is Rap guanine nucleotide exchange factor 3 (Homo sapiens) (UniProt O95398). Kind of experiment: Counterscreen qHTS for antagonist of cAMP-regulated guanine nucleotide exchange factor 3 (EPAC1) (AID 1645888). Further: % of control where 0% means no effect. The essentials:
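Rap1B–BODIPY-GDP (250 nM) with 50 uM GDP; compounds pin-transferred to 9.74 nM–152 uM final (activator) or from 7.32 nM upwards (inhibitor). Fluorescence Ex/Em 480/540 nm read at 5 and 30 min, then after adding cAMP or buffer, at room temperature.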
Background: The purpose of a counterscreen is to sort out artefacts and off-target activity.

Rap guanine nucleotide exchange factor 4 (Homo sapiens), sequence (Q8WZA2 whole entry, looked up): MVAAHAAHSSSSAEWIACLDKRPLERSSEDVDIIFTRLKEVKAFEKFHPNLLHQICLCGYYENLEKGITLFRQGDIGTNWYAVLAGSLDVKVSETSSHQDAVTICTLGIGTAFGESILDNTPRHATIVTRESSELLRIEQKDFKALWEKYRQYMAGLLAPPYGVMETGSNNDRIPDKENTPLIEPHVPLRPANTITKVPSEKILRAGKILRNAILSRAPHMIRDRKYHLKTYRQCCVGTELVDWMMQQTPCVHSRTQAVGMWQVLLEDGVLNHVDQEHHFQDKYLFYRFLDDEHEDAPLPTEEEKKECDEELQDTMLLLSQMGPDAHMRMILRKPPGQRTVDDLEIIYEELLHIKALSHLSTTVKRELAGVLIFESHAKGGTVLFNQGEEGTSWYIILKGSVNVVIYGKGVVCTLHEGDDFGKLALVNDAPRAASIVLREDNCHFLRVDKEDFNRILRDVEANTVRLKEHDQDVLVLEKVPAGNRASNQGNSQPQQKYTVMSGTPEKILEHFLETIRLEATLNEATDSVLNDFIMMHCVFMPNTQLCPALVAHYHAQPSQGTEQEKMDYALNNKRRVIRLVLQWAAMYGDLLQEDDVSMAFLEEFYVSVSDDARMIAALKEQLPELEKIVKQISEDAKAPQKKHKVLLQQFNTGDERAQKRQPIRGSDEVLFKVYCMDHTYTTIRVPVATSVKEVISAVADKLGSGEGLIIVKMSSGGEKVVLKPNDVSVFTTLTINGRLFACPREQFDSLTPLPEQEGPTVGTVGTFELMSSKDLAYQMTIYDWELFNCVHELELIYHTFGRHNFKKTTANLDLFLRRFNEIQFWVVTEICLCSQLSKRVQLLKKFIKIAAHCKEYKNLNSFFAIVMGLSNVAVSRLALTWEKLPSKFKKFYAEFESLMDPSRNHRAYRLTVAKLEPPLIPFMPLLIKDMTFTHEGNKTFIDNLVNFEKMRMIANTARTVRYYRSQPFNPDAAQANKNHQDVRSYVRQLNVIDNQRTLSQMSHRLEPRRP
Rap guanine nucleotide exchange factor 3 (Homo sapiens), sequence (O95398 whole entry, looked up): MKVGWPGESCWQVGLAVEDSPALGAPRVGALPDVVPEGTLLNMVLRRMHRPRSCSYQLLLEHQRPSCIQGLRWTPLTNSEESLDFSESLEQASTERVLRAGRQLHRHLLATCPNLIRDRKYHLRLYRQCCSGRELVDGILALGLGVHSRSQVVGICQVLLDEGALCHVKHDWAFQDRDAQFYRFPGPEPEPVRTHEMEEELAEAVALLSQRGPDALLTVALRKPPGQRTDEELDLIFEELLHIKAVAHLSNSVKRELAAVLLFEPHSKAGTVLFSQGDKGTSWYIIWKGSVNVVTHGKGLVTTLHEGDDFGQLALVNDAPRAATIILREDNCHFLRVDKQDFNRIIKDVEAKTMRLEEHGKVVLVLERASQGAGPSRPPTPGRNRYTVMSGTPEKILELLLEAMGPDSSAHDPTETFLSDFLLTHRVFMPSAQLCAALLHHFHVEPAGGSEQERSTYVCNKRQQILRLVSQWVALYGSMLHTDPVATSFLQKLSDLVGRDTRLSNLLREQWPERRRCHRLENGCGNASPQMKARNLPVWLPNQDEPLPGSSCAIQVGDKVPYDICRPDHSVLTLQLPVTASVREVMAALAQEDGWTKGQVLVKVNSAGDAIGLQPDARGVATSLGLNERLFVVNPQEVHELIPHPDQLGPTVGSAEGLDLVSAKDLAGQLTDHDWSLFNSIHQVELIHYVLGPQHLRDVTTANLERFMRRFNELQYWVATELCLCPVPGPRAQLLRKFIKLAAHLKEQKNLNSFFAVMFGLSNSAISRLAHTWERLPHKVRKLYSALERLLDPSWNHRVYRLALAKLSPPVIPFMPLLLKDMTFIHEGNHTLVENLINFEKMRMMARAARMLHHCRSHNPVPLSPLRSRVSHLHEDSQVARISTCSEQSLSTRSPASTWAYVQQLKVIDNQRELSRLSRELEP

Take `O=C(Nc1cccc(Cl)c1)N(Cc1nc2ccccc2c(=O)[nH]1)Cc1cccs1`: the Potency entry in experiment [1], in experiment [2] and in experiment [4] was “inactive” in each case. Moreover, the activation in experiment [3] is 5.3% [at 17.1 µM, percent relative to cAMP agonist control]. Besides, the activity change, negative = inhibition in experiment [5] is 2.45% [at 30.8 µM].
Turning to `C=CCn1c(SCC(=O)Nc2sccc2C(N)=O)nc2sc(CC)cc2c1=O`, the Potency result in experiment [1], in experiment [2] and in experiment [4] was “inactive” each time. Moreover, the activation in experiment [3] is 6.26% [at 17.1 µM, percent relative to cAMP agonist control]. In addition, the activity change, negative = inhibition in experiment [5] was -8.95% [at 30.8 µM].
For the compound `O=C1C(Cl)=C(NC(=O)c2ccccc2)C(=O)C(Cl)=C1NC(=O)c1ccccc1`, the Potency entry in experiment [1], in experiment [2], in experiment [3], in experiment [4] and in experiment [5] was “inactive” each time.
With `Cc1ccc(S(=O)(=O)N(C)C)cc1NC(=O)CSc1nc2ncc(Cl)cc2[nH]1`, the Potency entry in experiment [1], in experiment [2], in experiment [3] and in experiment [5] was “inactive” throughout. Further, the outcome in experiment [4] is “inactive [at 12.7 µM]”.
On to `C(=C\c1ccccc1)/CN1CCN(C(c2cc3ccccc3o2)c2nnnn2C2CCCC2)CC1` (stereo not given), for which the Potency entry in experiment [1], in experiment [2] and in experiment [4] was “inactive” each time. For the same compound, the activation in experiment [3] is 0% [at 17.1 µM, percent relative to cAMP agonist control]. Moreover, the activity change, negative = inhibition in experiment [5] was 19.5% [at 30.8 µM].
With `Cc1c(Cl)cccc1NC(=O)CN(CCc1ccccc1)S(=O)(=O)c1ccccc1`, the Potency result in experiment [1], in experiment [2], in experiment [3], in experiment [4] and in experiment [5] was “inactive” in each case.
For `COc1ccc(-c2n[nH]c3c2C(c2ccc(Cl)cc2Cl)NC3=O)cc1` (stereo not given), the Potency result in experiment [1], in experiment [2], in experiment [3], in experiment [4] and in experiment [5] was “inactive” each time.
For `CC1Oc2ccc(C#N)cc2N(Cc2ccccc2OC(F)(F)F)C1=O` (stereo not given), the Potency entry in experiment [1], in experiment [2] and in experiment [4] was “inactive” each time. The activation in experiment [3] was 4.28% [at 17.1 µM, percent relative to cAMP agonist control]. For the same compound, the activity change, negative = inhibition in experiment [5] was -10.7% [at 30.8 µM].
For the compound `CCN(CC(=O)Nc1ccc(NC(C)=O)cc1)CC(=O)Nc1ccc(F)c(Cl)c1`, the Potency entry in experiment [1], in experiment [2] and in experiment [4] was “inactive” throughout. Moreover, the activation in experiment [3] is 5.14% [at 17.1 µM, percent relative to cAMP agonist control]. Moreover, the activity change, negative = inhibition in experiment [5] was 3.51% [at 30.8 µM].
On to `CCc1nc2c(OCc3ccc(C#N)cc3)cccn2c1N(C)C(=O)c1ccc(C)cc1`, for which the Potency entry in experiment [1], in experiment [2], in experiment [3] and in experiment [5] was “inactive” in each case. Also, in experiment [4], the Potency was 19 µM (active).
Take `O=S(c1ccc2ccccc2c1)c1cnns1` (stereo not given): the Potency entry in experiment [1], in experiment [2], in experiment [3], in experiment [4] and in experiment [5] was “inactive” throughout.
Take `C#CCOCCOCCOCCNc1nc(N2CCN(C(=O)[C@H](Cc3cc4ccccc4[nH]3)n3cc([C@@H](N)Cc4ccc(O)cc4)nn3)CC2)nc(N2CCN(C(=O)[C@H](Cc3cc4ccccc4[nH]3)n3cc([C@@H](N)CC(C)C)nn3)CC2)n1`: the Potency in experiment [1] is 44.7 µM (active). The Potency result in experiment [2] and in experiment [4] was “inactive” in each case. Further, the activation in experiment [3] was -1.86% [at 17.1 µM, percent relative to cAMP agonist control]. Also, in experiment [5], the activity change, negative = inhibition is -28.3% [at 30.8 µM].
On to `Cc1ccc(NC(=O)CN(C)C(=O)COC(=O)C2=COCCO2)cc1`, for which the Potency entry in experiment [1], in experiment [2] and in experiment [4] was “inactive” each time. Also, in experiment [3], the activation was 6.32% [at 17.1 µM, percent relative to cAMP agonist control]. Also, the activity change, negative = inhibition in experiment [5] was -1.81% [at 30.8 µM].
With `Cc1cc(NS(=O)(=O)c2ccc(NC(=O)Cc3ccc(Cl)c(Cl)c3)cc2)no1`, the Potency result in experiment [1], in experiment [2], in experiment [3], in experiment [4] and in experiment [5] was “inactive” in each case.
As to `COc1ccc(C=C2SC(=O)NC2=O)cc1OC`, the Potency result in experiment [1], in experiment [2] and in experiment [4] was “inactive” throughout. Further, the activation in experiment [3] is 12% [at 17.1 µM, percent relative to cAMP agonist control]. For the same compound, in experiment [5], the activity change, negative = inhibition is 12.5% [at 30.8 µM].
Consider `CC(=O)N(C(C)=O)N1C(=O)c2cccc3c(N4CCOCC4)ccc(c23)C1=O`, for which the Potency result in experiment [1], in experiment [2] and in experiment [4] was “inactive” each time. Also, the activation in experiment [3] was 18.1% [at 17.1 µM, percent relative to cAMP agonist control]. Further, the activity change, negative = inhibition in experiment [5] is 16.3% [at 30.8 µM].
In the case of `COCCn1c(SCC(=O)Nc2ccc3c(c2)CCC3)nc2ccccc2c1=O`, the Potency entry in experiment [1], in experiment [2] and in experiment [4] was “inactive” each time. Further, in experiment [3], the activation is -0.521% [at 17.1 µM, percent relative to cAMP agonist control]. Besides, the activity change, negative = inhibition in experiment [5] was -10.3% [at 30.8 µM].
In the case of `Cc1occc1-c1nnc(SCC(=O)Nc2c(F)cccc2F)n1C`, the Potency result in experiment [1], in experiment [2], in experiment [3], in experiment [4] and in experiment [5] was “inactive” each time.
Take `COc1cc(Nc2nc(SCc3cccc(Cl)c3)nc3ccccc23)cc(OC)c1`: the Potency entry in experiment [1], in experiment [2], in experiment [3] and in experiment [5] was “inactive” each time. Further, in experiment [4], the Potency was 0.151 µM (active).
For `CC(C)N1CCc2c(sc(NC(=O)c3ccc(S(=O)(=O)N4CCCCC4C)cc3)c2C(N)=O)C1` (stereo not given), in experiment [1], the Potency is 89.1 µM (active). In addition, the Potency entry in experiment [2] and in experiment [4] was “inactive” in each case. In addition, the activation in experiment [3] is 4.64% [at 17.1 µM, percent relative to cAMP agonist control]. In addition, the activity change, negative = inhibition in experiment [5] is 3.44% [at 30.8 µM].
With `COc1ccc(OC)c(N=Cc2c(O)c3ccccc3oc2=O)c1`, the Potency result in experiment [1], in experiment [4] and in experiment [5] was “inactive” each time. The Potency is 112 µM (active) in experiment [2] and 89.1 µM (active) in experiment [3].
For the compound `NC(=O)C1CCN(C(=O)Nc2csc3ccccc23)CC1`, the Potency result in experiment [1], in experiment [2], in experiment [3] and in experiment [5] was “inactive” each time. For the same compound, in experiment [4], the Potency was 12 µM (active).
For `COc1ccc(OCC(=O)NCCC2=CCCCC2)c([N+](=O)[O-])c1`, the Potency entry in experiment [1], in experiment [2] and in experiment [4] was “inactive” in each case. In experiment [3], the activation is 7.73% [at 17.1 µM, percent relative to cAMP agonist control]. Moreover, the activity change, negative = inhibition in experiment [5] was -6.06% [at 30.8 µM].
